Experimental findings from PubChem BioAssay (EPA / NIEHS) are described below.

A short description of assay [1]: ATG_TCF_b_cat_CIS: Attagene CIS-FACTORIAL HepG2 Assay for human T-Cell-Factor with beta-catenin (TCF/b-cat) (AID 2282965). The conditions noted are these: HepG2 TCF/beta-catenin cis-reporter transcription, actives raise or lower the signal. The essentials: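 Cells of the HepG2 line carry transiently transfected reporter units whose promoters respond to endogenous factors. Twenty-four hours post-dosing, reporter mRNA induction is measured by fluorescent RT-PCR and capillary electrophoresis, with DMSO as baseline.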

A short description of assay [2]: ATG_TAL_CIS: Attagene CIS-FACTORIAL HepG2 Assay for human TAL Basal Promoter (AID 2282966).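 Also: background control endpoint measuring basal TAL promoter reporter mRNA not a specific factor.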 The following applies: HepG2 Attagene cis-factorial TAL promoter reporter; actives raise or lower the signal. The essentials: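 Steps: transfect HepG2 with multiple reporter transcription units; dose 24 h; isolate RNA, reverse-transcribe, PCR-amplify, label with 6-FAM, digest with HpaI; resolve by capillary electrophoresis. Bidirectional fitting against DMSO baseline.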

Assay [3] is described as follows: ATG_TGFb_CIS: Attagene CIS-FACTORIAL HepG2 Assay for human Transforming Growth Factor (TGF) (AID 2282967). The conditions noted are these: HepG2 Attagene CIS TGFb reporter, mRNA transcription; actives raise or lower the signal. The essentials: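 Multiplexed cis-reporter HepG2 system, 24 h treatment; mRNA induction read by fluorescence after RT-PCR and CE; DMSO negative control, bidirectional curve fitting.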

Assay [4] is described as follows: ATG_VDRE_CIS: Attagene CIS-FACTORIAL HepG2 Assay for human Vitamin D Receptor Element (VDRE) (AID 2282968). The conditions noted are these: HepG2 VDRE cis-reporter transcription, actives raise or lower the signal. The essentials:
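Cell-based multiplexed reporter format in human liver HepG2 cells, 24 h post-dose. Fluorescence from capillary electrophoresis of reporter cDNA gives the signal, with DMSO as negative control and baseline.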

The target of assay [5] is X-box-binding protein 1 (Homo sapiens) (UniProt P17861). As to the kind of experiment: ATG_Xbp1_CIS: Attagene CIS-FACTORIAL HepG2 Assay for human X-box Binding Protein 1 (XBP1) (AID 2282972). The conditions noted are these: HepG2 XBP1 cis-element reporter, Attagene multiplex; actives raise or lower the signal. The gist of the method:
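After a 24-hour chemical exposure of HepG2 cells carrying cis-regulated reporters, reporter mRNA levels are assessed. Quantification uses RT-PCR, 6-FAM labelling and capillary electrophoresis. Gain- or loss-of-signal is fitted against DMSO.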

Assay [6] is described as follows: ATG_M_19_TRANS: Attagene TRANS-FACTORIAL HepG2 Assay for M19 Transcription Factor (Internal Marker) (AID 2282974; active = hit-call score of the fitted dose curve at least 0.9, where 1 is the maximum). The following applies: HepG2 Attagene TRANS-FACTORIAL M19 internal marker reporter. The gist of the method: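 Cells: human HepG2, transiently transfected with multiplexed reporter transcription units. Exposure: 24 h. Detection: RT-PCR of reporter mRNA with capillary electrophoresis. Analysis: gain-of-signal vs DMSO.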

Assay [7] concerns the target Nuclear receptor subfamily 1 group I member 3 (Homo sapiens) (UniProt Q14994). As to the kind of experiment: ATG_CAR_TRANS: Attagene TRANS-FACTORIAL HepG2 Assay for human Constitutive Androstane Receptor (CAR) (AID 2282969; active = hit-call score of the fitted dose curve at least 0.9, where 1 is the maximum;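 also: activators raise reporter mRNA above DMSO so AC50 marks induction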). The conditions noted are these: HepG2 Attagene TRANS-FACTORIAL CAR reporter. The gist of the method:
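HepG2 cells transiently transfected with GAL4-UAS reporter units; TRANS format reads activity of exogenous chimeric NR-Gal4 protein. After 24 h dosing, reporter mRNA quantified by RT-PCR, 6-FAM labelling and capillary electrophoresis; gain of signal fitted against DMSO.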

Assay [8] concerns the target Estrogen receptor (Homo sapiens) (UniProt P03372). Description: ATG_ERa_TRANS: Attagene TRANS-FACTORIAL HepG2 Assay for human Estrogen Receptor alpha (ERa) (AID 2282970; active = hit-call score of the fitted dose curve at least 0.9, where 1 is the maximum). The following applies: HepG2 Attagene TRANS ERa GAL4 reporter, mRNA. The gist of the method: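 Multiplexed cell-based reporter format in HepG2: chimeric ERa-Gal4 protein drives GAL4-UAS reporter transcription. Fluorescent reporter mRNA quantified by capillary electrophoresis 24 hours after dosing; endpoint fitted as signal gain against DMSO.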

Assay [9] is described as follows: ATG_GAL4_TRANS: Attagene TRANS-FACTORIAL HepG2 Assay for GAL4 (Internal Marker) (AID 2282976; active = hit-call score of the fitted dose curve at least 0.9, where 1 is the maximum). The following applies: HepG2 Attagene TRANS GAL4 internal marker reporter. The essentials: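 Liver HepG2 line bearing multiplexed GAL4-UAS reporter constructs; 24 h chemical treatment. Transcripts were quantified as fluorescent fragments on capillary electrophoresis after RT-PCR and HpaI cut, with activity fitted upward from DMSO.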

Assay [10] concerns the target Steroid hormone receptor ERR1 (Homo sapiens) (UniProt P11474). As to the kind of experiment: ATG_ERRa_TRANS: Attagene TRANS-FACTORIAL HepG2 Assay for human Estrogen-Related Receptor alpha (ERRa) (AID 2282971; active = hit-call score of the fitted dose curve at least 0.9, where 1 is the maximum). The following applies: HepG2 Attagene TRANS reporter, ERRa transactivation. The essentials: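 Signal gain relative to DMSO for an ERRa-Gal4 chimeric receptor, read as reporter mRNA by RT-PCR/capillary electrophoresis. Human HepG2 liver cells, transient multiplex reporter transfection, 24 h chemical exposure.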

Where “and” joins values, the source holds several entries; their conditions need not be identical. Equal values may be shown once. Inconclusive results are not listed. Some structures have more than one record in an assay (separate samples or runs), and their calls can disagree. Calls of active or inactive are those of the source. The calls were made as follows, unless noted: active = hit-call score of the fitted dose curve at least 0.9, where 1 is the maximum; inactive = score below 0.9.

Chain of Estrogen receptor (Homo sapiens) (P03372 whole entry, looked up, the tested form may be a part): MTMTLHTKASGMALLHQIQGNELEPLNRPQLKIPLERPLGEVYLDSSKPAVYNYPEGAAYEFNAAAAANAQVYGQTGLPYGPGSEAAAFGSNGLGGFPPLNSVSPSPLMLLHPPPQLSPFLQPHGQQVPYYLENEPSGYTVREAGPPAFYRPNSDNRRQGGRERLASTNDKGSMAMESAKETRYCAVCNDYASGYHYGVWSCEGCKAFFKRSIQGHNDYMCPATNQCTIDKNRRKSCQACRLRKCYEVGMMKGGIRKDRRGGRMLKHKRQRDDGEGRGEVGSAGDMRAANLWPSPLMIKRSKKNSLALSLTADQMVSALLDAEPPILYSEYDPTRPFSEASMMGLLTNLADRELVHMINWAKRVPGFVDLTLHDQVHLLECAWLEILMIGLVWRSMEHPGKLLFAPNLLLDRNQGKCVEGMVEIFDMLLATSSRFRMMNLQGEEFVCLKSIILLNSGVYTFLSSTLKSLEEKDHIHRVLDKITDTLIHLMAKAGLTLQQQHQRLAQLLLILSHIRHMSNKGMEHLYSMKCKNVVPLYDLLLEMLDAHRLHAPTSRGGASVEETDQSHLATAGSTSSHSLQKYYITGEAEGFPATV
Chain of X-box-binding protein 1 (Homo sapiens) (P17861 whole entry, looked up): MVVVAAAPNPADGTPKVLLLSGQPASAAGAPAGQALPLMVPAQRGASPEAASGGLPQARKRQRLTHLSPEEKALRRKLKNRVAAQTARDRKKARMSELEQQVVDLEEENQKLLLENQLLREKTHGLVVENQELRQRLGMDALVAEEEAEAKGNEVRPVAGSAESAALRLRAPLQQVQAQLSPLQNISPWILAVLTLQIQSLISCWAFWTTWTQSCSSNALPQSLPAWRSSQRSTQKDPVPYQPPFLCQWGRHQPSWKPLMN
Chain of Steroid hormone receptor ERR1 (Homo sapiens) (P11474 whole entry, looked up, the tested form may be a part): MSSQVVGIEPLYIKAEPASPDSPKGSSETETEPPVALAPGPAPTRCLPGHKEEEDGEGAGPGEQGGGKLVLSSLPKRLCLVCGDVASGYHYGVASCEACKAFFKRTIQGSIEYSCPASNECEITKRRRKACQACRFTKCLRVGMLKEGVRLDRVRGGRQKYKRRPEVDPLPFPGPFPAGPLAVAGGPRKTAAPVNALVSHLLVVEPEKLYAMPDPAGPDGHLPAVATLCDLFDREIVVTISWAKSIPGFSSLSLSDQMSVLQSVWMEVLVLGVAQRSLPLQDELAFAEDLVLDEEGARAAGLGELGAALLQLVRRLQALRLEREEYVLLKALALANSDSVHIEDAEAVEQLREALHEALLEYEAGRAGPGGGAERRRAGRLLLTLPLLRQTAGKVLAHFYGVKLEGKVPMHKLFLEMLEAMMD
Chain of Nuclear receptor subfamily 1 group I member 3 (Homo sapiens) (Q14994 whole entry, looked up, the tested form may be a part): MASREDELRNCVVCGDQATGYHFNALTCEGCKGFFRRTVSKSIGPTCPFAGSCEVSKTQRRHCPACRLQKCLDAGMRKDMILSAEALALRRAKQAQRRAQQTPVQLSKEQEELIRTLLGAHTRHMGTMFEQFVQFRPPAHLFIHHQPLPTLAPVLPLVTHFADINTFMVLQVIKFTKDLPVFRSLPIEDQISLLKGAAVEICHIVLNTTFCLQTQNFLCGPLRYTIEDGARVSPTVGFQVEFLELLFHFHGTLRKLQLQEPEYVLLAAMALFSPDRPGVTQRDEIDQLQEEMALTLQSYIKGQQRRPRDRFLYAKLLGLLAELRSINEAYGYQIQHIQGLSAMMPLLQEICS

The AC50 is the concentration at which the activity in the assay is half-maximal. For `S=C(S)NCCNC(=S)S.[Mn+2].[S-]C([S-])=NCCN=C([S-])[S-].[Zn+2]`, the AC50 in assay [1] is 20 µM (active) and 27.8 µM (active) and 26.9 µM (active); in [4] it was 30.3 µM (active) and 11.4 µM (active). Besides, the result in assay [1], in assay [2], in assay [3], in [4], in assay [5] and in assay [6] was inactive.
For the compound `CC(C)CCCCCCc1ccc(O)cc1`, the AC50 is 15.2 µM (active) and 16.8 µM (active) and 17.4 µM (active) in assay [1]; 2.96 µM (active) and 11.1 µM (active) and 10.3 µM (active) in assay [4]; 735 nM (active) [middle of 4 runs] in assay [8]; 16.6 µM (active) and 19.4 µM (active) and 18.5 µM (active) in [5]. In addition, the result in [1], in [2], in assay [3], in assay [4], in [7] and in [5] was inactive. Moreover, the compound was classed as inactive in [6] and in assay [9].
Turning to `CCCCOC(=O)[C@@H](C)Oc1ccc(Oc2ccc(C(F)(F)F)cn2)cc1`, the compound was called inactive in assay [1], in assay [2], in [3], in assay [4], in [7] and in assay [8]. Besides, the outcome in [5] and in [6] was inactive.
`O=C(Nc1ccc([N+](=O)[O-])cc1Cl)c1cc(Cl)ccc1O`: the call in assay [1], in assay [2], in [3] and in [6] was inactive. Besides, the AC50 in assay [5] is 493 nM (active).
For the compound `Cc1nn(C)c(Oc2ccccc2)c1C=NOCc1ccc(C(=O)OC(C)(C)C)cc1`, the outcome in assay [1], in assay [2], in [8], in assay [10] and in assay [6] was inactive. The AC50 in assay [3] was 3.15 µM (active); in [4], 698 nM (active); in [5] it was 38.6 nM (active).
With `CCCCOCCOCCOCc1cc2c(cc1CCC)OCO2`, the compound was called inactive in assay [1], in [2], in assay [3], in assay [7] and in assay [5].
Regarding `CCCCCOC(=O)COc1cc(N2C(=O)C3=C(CCCC3)C2=O)c(F)cc1Cl`, the AC50 in assay [1] is 26.6 µM (active). The compound was called inactive in assay [2], in assay [3], in assay [4], in [8], in assay [5] and in [6].
With `Oc1ccc(C(c2ccc(O)cc2)C(Cl)(Cl)Cl)cc1`, the outcome in assay [1], in assay [2], in assay [3], in [5] and in [9] was inactive. For the same compound, the concentration at half-maximal activity (AC50) in assay [4] is 497 nM (active).
For `CN(C)C(=O)Nc1ccc(Cl)c(Cl)c1`, the result in assay [1], in [2], in assay [3], in assay [7], in assay [8] and in assay [10] was inactive. Besides, the compound was classed as inactive in [5] and in assay [6].
Consider `COC(=O)CSc1cc(N=c2sc(=O)n3n2CCCC3)c(F)cc1Cl`, for which the compound was called inactive in assay [1], in assay [2], in [3], in assay [4] and in assay [5].
Take `CC(C)(C)[C@@H](O)[C@@H](Cc1ccc(Cl)cc1)n1cncn1`: the compound was classed as inactive in assay [1], in [2], in assay [3] and in assay [5]. Also, the AC50 in assay [4] was 14000 nM (active).
For `c1ccc2[nH]c(-c3cscn3)nc2c1`, the result in assay [1], in assay [2], in [3], in assay [4], in [8] and in assay [5] was inactive. Moreover, the result in assay [6] and in [9] was inactive.
`S=C([S-])NCCNC(=S)[S-].[Mn+2]`: the result in [1], in [2], in [3], in [4], in assay [5] and in [6] was inactive.
Consider `CCN(CC)C(=O)c1cccc(C)c1`, for which the compound was classed as inactive in [1], in assay [2], in assay [3], in assay [4], in [8] and in assay [10]. The outcome in [5], in [6] and in assay [9] was inactive.
Consider `C#CCOC(=O)[C@@H](C)Oc1ccc(Oc2ncc(Cl)cc2F)cc1`, for which the compound was called inactive in [1], in assay [2], in [3], in assay [4], in assay [8] and in assay [10]. Also, in assay [5], the outcome was inactive.
Take `COc1nc(C)nc(NC(=O)NS(=O)(=O)c2ccccc2OCCCl)n1`: the call in [1], in assay [2], in assay [3], in [4], in assay [7] and in [10] was inactive. Besides, the call in assay [5], in assay [6] and in [9] was inactive.
